Screens from PubChem BioAssay.
KCNQ2 block: KCNQ2 (rat) channel inhibition; 310,000 tested, 1.1% active; CHO-K1 KCNQ2, FluxOR thallium flux, 20 min; active compounds read low; B-score at 10 µM; AID 2156;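 active means fluorescence ratio B-score at most minus 3 library SDs, with starting brightness B-score within 2 library SDs, cut at about -5.5 in these data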
Target sequence (O88943 whole entry, looked up): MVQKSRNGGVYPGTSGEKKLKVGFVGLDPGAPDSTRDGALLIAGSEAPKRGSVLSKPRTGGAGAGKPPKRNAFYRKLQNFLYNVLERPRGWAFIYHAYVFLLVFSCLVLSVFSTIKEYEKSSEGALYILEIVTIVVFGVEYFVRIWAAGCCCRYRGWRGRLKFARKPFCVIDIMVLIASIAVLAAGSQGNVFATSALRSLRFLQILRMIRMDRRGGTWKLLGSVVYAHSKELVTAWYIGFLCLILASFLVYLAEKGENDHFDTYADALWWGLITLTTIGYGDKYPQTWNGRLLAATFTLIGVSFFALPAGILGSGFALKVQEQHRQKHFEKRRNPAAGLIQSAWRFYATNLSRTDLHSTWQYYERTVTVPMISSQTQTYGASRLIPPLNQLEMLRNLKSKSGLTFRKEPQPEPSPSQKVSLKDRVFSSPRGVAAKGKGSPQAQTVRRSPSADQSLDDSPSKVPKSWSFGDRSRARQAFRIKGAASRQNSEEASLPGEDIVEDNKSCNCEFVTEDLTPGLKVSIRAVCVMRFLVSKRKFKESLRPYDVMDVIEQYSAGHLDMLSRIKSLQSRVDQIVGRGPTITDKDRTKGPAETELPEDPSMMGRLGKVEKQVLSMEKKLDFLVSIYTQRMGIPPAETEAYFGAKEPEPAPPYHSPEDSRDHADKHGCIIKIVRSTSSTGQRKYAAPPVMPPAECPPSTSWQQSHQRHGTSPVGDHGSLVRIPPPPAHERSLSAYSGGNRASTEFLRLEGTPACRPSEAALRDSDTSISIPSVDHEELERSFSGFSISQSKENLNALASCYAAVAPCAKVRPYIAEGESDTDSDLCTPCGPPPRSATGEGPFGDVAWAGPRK
KCNQ2 pot: potentiators of rat KCNQ2 potassium channel. O88943. CHO-K1 KCNQ2, FluxOR thallium flux fluorescence; active compounds read high. B-score at 10 µM. 310,000 tested, 0.54% active;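 active means fluorescence ratio B-score at least 3 SD of library B-scores, with initial fluorescence B-score within 3 of them, cut at about 5.3 in these data; same plate scores as AID 2156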;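 further: B-score of peak minus minimum over baseline fluorescence ratio after K+ and Tl+ stimulus; positive B-score means potentiation of KCNQ2 with more thallium influx and brighter signal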
Kir21 conf inh: confirmation of mouse Kir2.1 potassium channel inhibitors. shares compounds with KCNQ2 pot. 2,300 tested, 41% active. Tl flux remaining, % of negative control (active compounds read low), % at 10 µM. Kir2.1-expressing cells, FluxOR thallium flux fluorescence; active compounds read low;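 active means Primary-screen hit whose thallium flux fell at least 3 control SD below untreated wells in both duplicates, with normal baseline fluorescence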;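 further: 0% = blank wells without stimulus and 100% = stimulated no-compound controls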
HEK293 ctr: parental HEK293 activity in Kir2.1 inhibitor counter-screen | shares compounds with KCNQ2 pot | parental HEK293 cells, FluxOR thallium flux fluorescence; 0% = unstimulated blank wells | FluxOR signal as % of negative control (100 = no effect), % at 10 µM | 2,300 tested, 19% active;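 active means dye signal at least 3 control SD above or below untreated wells in both duplicates, raw fluorescence within 3, either direction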;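 further: percent is based on the flux ratio of peak minus minimum fluorescence over baseline F0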
CHO-K1 ctr: parental CHO-K1 activity in KCNQ2 potentiator counter-screen; AID 2282; shares compounds with KCNQ2 pot; 1,200 tested, 43% active; parental CHO-K1 cells, FluxOR thallium flux fluorescence; zero = vehicle mean+3SD, 100% = vehicle-minus-blank window; activity increase over 3SD of controls, % at 10 µM;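 active means signal rise of at least 3 SD above the untreated control mean, in both duplicate wells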;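 further: counter screen of KCNQ2 potentiator hits so any rise reflects channel-independent effects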
KCNQ1 pot spec: human KCNQ1 counter-target activity of KCNQ2 potentiators | 1,200 tested, 28% active | AID 2283 | activation over 3SD threshold, % at 10 µM | CHO KCNQ1 stable, FluxOR thallium flux fluorescence; beyond 3SD, as % of vehicle-control signal | shares compounds with KCNQ2 pot;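 active means fluorescence ratio rise of at least 3 SD of vehicle wells above their mean, in both replicate wells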;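 further: 0% = vehicle mean plus 3 SD and 100% = vehicle minus unstimulated blank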
KCNQ2 pot conf: confirmation of rat KCNQ2 potassium channel potentiators. 1,200 tested, 68% active. shares compounds with KCNQ2 pot. potentiation, less the hit threshold, % at 10 µM. CHO-KCNQ2 cells, FluxOR thallium flux fluorescence;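 active means fluorescence ratio rising 3 SD or more over the vehicle control mean in both replicates, plus primary screen hit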;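 further: peak minus minimum thallium fluorescence divided by baseline after K/Tl stimulus; 0% = vehicle mean plus 3 SD and 100% = vehicle minus unstimulated blank difference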
Kir21 spec: selectivity of KCNQ2 potentiators: effect on mouse Kir2.1; AID 2345; activity over 3SD threshold, % at 10 µM; 1,200 tested, 2% active; shares compounds with KCNQ2 pot; HEK293 Kir2.1, FluxOR thallium flux fluorescence;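 active means fluorescence ratio rise of at least 3 SD above the vehicle-control mean, seen in both replicates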;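 further: 0% = vehicle mean plus 3 SD and 100% = vehicle minus no-stimulus blank window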
KCNQ2 W236L MoA: potentiates the retigabine-insensitive rat KCNQ2 W236L mutant channel | shares compounds with KCNQ2 pot | CHO KCNQ2-W236L, automated patch clamp current | current increase over 3SD of negative controls (%), active compounds read high, % at 25 µM | 940 tested, 10% active | AID 2558;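 active means current increase at least 3 SD of the untreated controls above them in both duplicate recordings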
Numbers without * were called inactive; ! = not confirmed by another sample. The list is not random: actives were taken first. Their share in the collection is about 1.6%.

What do the screens show for `Clc1ccc(CSc2snnc2-c2ccccc2)cc1`?
KCNQ2 block: inactive

What do the screens show for `CCN(Cc1ccccc1)Cc1nnnn1Cc1ccccc1`?
KCNQ2 block: inactive; Kir21 conf inh: 38%*; HEK293 ctr: 69%*

What do the screens show for `O=C(NCc1ccc2c(c1)CCO2)Nc1cccc(C(F)(F)F)c1`?
KCNQ2 block: inactive; KCNQ2 pot: 7.1*; Kir21 conf inh: inactive; HEK293 ctr: inactive; CHO-K1 ctr: 3.1*; KCNQ1 pot spec: 20*; KCNQ2 pot conf: 25*; Kir21 spec: -44; KCNQ2 W236L MoA: inactive

How did S=c1[nH]nc(-c2ccco2)n1/N=C/C(Cl)=C/c1ccccc1 do in these assays?
KCNQ2 block: inactive; KCNQ2 pot: 7.2*; Kir21 conf inh: inactive; HEK293 ctr: 129%*; CHO-K1 ctr: -21; KCNQ1 pot spec: -16; KCNQ2 pot conf: -3; Kir21 spec: -36; KCNQ2 W236L MoA: inactive

What do the screens show for `COCCCNC(=O)c1sc2ncnc(N3CCc4ccccc4C3)c2c1C`?
KCNQ2 block: inactive; KCNQ2 pot: 0.01

Results for COc1ccccc1OC(C)C(=O)Nc1ccc(S(=O)(=O)N2CCN(C)CC2)cc1 (stereo not given) ?
KCNQ2 block: inactive

What do the screens show for `CC(=O)NC12CC3CC(C1)CC(C(=O)Nc1nc4ccc(S(C)(=O)=O)cc4s1)(C3)C2`?
KCNQ2 block: inactive

What do the screens show for `CC(C)COc1ccc(-c2nnc(-c3ccco3)o2)cc1`?
KCNQ2 block: inactive; KCNQ2 pot: 0.09

How did Cc1ccc(C23CC4CC(CC(CN)(C4)C2)C3)cc1 do in these assays?
KCNQ2 block: inactive; Kir21 conf inh: 39%*; HEK293 ctr: inactive

Results for Oc1ccc(CN2CCc3ccccc3C2)c2cccnc12 ?
KCNQ2 block: inactive; KCNQ2 pot: 13*; Kir21 conf inh: 32%*; HEK293 ctr: inactive; CHO-K1 ctr: 44*; KCNQ1 pot spec: -19; KCNQ2 pot conf: 1.3*; Kir21 spec: -100; KCNQ2 W236L MoA: inactive

Results for Cc1cccc(N2CCN(C(=O)c3cn(C)c(=O)c4c3c3ccccc3n4C)CC2)c1C ?
KCNQ2 block: inactive

Results for CCCC(=O)N1CCCC(C(=O)c2cccc(OC(C)C)c2)C1 (stereo not given) ?
KCNQ2 block: inactive

Results for CN(C)S(=O)(=O)c1ccc(Cl)c(NC(=O)CSc2nc3ccccc3c(=O)n2CCCN2CCOCC2)c1 ?
KCNQ2 block: inactive

Results for CC(C)c1nnc(NC(=O)C2CCN(S(=O)(=O)c3ccc(-n4cnnn4)cc3)CC2)s1 ?
KCNQ2 block: inactive; KCNQ2 pot: 0.43

Results for COc1ccc(CNCCC(c2ccc(OC(C)C)cc2)c2ccccc2OC)cc1OC (stereo not given) ?
KCNQ2 block: inactive

How did Cc1ccccc1OCc1nc2ccccc2c(=O)n1/N=C/c1cn[nH]c1-c1ccccc1 do in these assays?
KCNQ2 block: inactive

Results for COc1ccc(C(=O)NCCCN(C)CCCNC(=O)c2ccc(OC)cc2)cc1 ?
KCNQ2 block: inactive; KCNQ2 pot: 0.53

What do the screens show for `COc1ccccc1C(=O)Nc1nnc(-c2ccc(F)cc2)s1`?
KCNQ2 block: inactive

Results for Cc1cc(Cl)ccc1OC(C)C(=O)NC(C)C1CCCO1 (stereo not given) ?
KCNQ2 block: inactive; Kir21 conf inh: 56%*; HEK293 ctr: inactive

What do the screens show for `Fc1ccc(C(c2nnnn2C2CCCC2)N(Cc2ccco2)CC2CCCO2)cc1` (stereo not given)?
KCNQ2 block: inactive

How did c1cc2c3c(cccc3c1)C(N1CCOCC1)=N2 do in these assays?
KCNQ2 block: inactive

Results for O=C(CCC(=O)N1CCOc2ccc(Cl)cc21)NCCCN1CCN(Cc2ccccc2)CC1 ?
KCNQ2 block: inactive; KCNQ2 pot: 0.7

Results for Cc1nn(C)c(C(=O)N/N=C/c2ccccn2)c1[N+](=O)[O-] ?
KCNQ2 block: inactive; KCNQ2 pot: 0.06

How did CC(NCCCOc1cccc2ccccc12)c1ccccc1 (stereo not given) do in these assays?
KCNQ2 block: inactive; Kir21 conf inh: 14%*; HEK293 ctr: inactive

How did COc1ccc(CNCCC(c2ccc(OC(C)C)cc2)c2ccccc2OC)cc1 (stereo not given) do in these assays?
KCNQ2 block: inactive; Kir21 conf inh: 29%*; HEK293 ctr: inactive

Results for COc1ccccc1C(=O)C1CCCN(C(=O)c2cccc(Cn3cccn3)c2)C1 (stereo not given) ?
KCNQ2 block: inactive

How did COc1ccc(/C=C2\C(=O)NCC(=O)N2Cc2ccccc2)cc1 do in these assays?
KCNQ2 block: inactive

How did COc1cc(/C=C2\SC(=Nc3ccccc3)N(Cc3ccco3)C2=O)ccc1OC(C)C(=O)O (stereo not given) do in these assays?
KCNQ2 block: inactive

What do the screens show for `O=C(NCc1ccccc1)c1nc(S(=O)(=O)Cc2ccccc2)ncc1Cl`?
KCNQ2 block: inactive

How did CCNC(=O)N(C)c1nncnc1C(=O)NC do in these assays?
KCNQ2 block: inactive; KCNQ2 pot: 1.5

What do the screens show for `CS(=O)(=O)N1CCN(C(=O)Nc2ccccc2)CC1`?
KCNQ2 block: inactive; KCNQ2 pot: 0.31

What do the screens show for `CS(=O)(=O)N(CC(=O)N1CCCCC1)C1CCCCC1`?
KCNQ2 block: inactive; KCNQ2 pot: 13*; Kir21 conf inh: inactive; HEK293 ctr: inactive; CHO-K1 ctr: -8; KCNQ1 pot spec: -25; KCNQ2 pot conf: -12; Kir21 spec: -23

Results for CCOC(=O)N1CCN(S(=O)(=O)c2cc([N+](=O)[O-])c(C)cc2C)CC1 ?
KCNQ2 block: inactive; KCNQ2 pot: 0.47

Results for Cc1cc(Oc2ccc(-c3ccccc3)cc2)nc(N2CCOCC2)n1 ?
KCNQ2 block: inactive
